The text below walks through data of PubChem BioAssay (NCI).

Test in all cases: NCI-60 one-dose screen, 48 h (100 = growth as untreated, 0 = no growth, -100 = all killed)
Common to all, as to conditions: 10 µM unless noted

Assay [1] has as its system NCI-H23 lung.
Assay [2] relates to NCI-H226 lung.
The test system of assay [3] is NCI-H322M lung.
The test system of assay [4] is HOP-62 NSCLC.
In assay [5] the test system is NCI-H460 lung.
The subject of assay [6] is HOP-92 NSCLC.
The subject of assay [7] is NCI-H522 lung.
For assay [8], the system named is A549/ATCC NSCLC.
Assay [9] has as its system 786-0 renal.
In assay [10] the test system is COLO 205 colon.

Compounds without any hit were thinned out: in the full panel of roughly 83,000, 20% have a hit.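 A percent growth of 40 corresponds to 60% growth inhibition; 0 means no net growth; -100 means all cells died. Active threshold: below 10.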 Values without a mark were called inactive. The source made the active and inactive calls.

Consider `C[C@@H]1O[C@@H](O[C@@H]2C[C@H](c3ccc4c(c3O)C(=O)C3=C(C4=O)[C@@]4(O)C(=O)C[C@](C)(O)C[C@@]4(O)C=C3)O[C@H](C)[C@H]2O)CC[C@@H]1O[C@H]1C[C@@H](O)[C@H](O)[C@@H](C)O1`, for which the growth was 100% in assay [1]; 116% in [2]; 106% in assay [3]; 113% in [4]; 105% in assay [5]; 149% in [6]. In addition, the growth in assay [7] was 41.5%; in assay [8], 95.3%; in [9], 103%; in [10] it was -19.1% (active).

In the case of `CN(C)c1ccc(-c2ccc3c(c2)c(-c2ccccc2)nc(=O)n3C)cn1`, the growth in assay [1] was 71%; in assay [2] it was 77.2%; in assay [3] it was 60.9%; in assay [4] it was 36.8%; in [5], 19.7%; in [6], -45.4% (active). Besides, the growth in assay [7] is 7.96% (active); in assay [8], 45.8%; in [9], 26.2%; in assay [10], 28.1%.

In the case of `CCOC(=O)c1cc(C(=O)c2cc(OC)c(OC)c(OC)c2)n2ccccc12`, the growth in [1] is 38.9%; in assay [2] it was 34.5%; in [3], 49.7%; in assay [4], 28.3%; in [5] it was 14.2%; in assay [6] it was 54.1%. Moreover, the growth was 26% in [7], 25.7% in [8], 35.5% in assay [9] and -31.8% (active) in [10].

In the case of `O=C1c2ccccc2C(=O)C1c1ccc(Br)cc1`, the growth in assay [1] was 81.6%; in [2], 103%; in assay [3], 122%; in [4], 115%; in assay [5], 102%; in assay [6], 75.1%. Besides, the growth in assay [7] is 96.9%; in assay [8], 108%; in [9], 93.9%; in assay [10], 113%.

With `CCN1C(=O)N(CC)C2Nn3c(s/c(=C\c4ccccc4Br)c3=O)=NC21` (stereo not given), the growth in assay [1] was 25.6%; in assay [2], 57.5%; in assay [3], 46.7%; in [4] it was 37%; in assay [5], 4.16% (active); in assay [6] it was 42.9%. Also, the growth in assay [7] is -12.8% (active); in [8] it was 12.7%; in assay [9], 25.3%; in assay [10] it was 14.4%.

For `Cc1ccc(/C=C/C(=O)Nc2ncc(Cc3ccc(F)cc3)s2)o1`, the growth in assay [1] was 75.2%; in assay [2] it was 85.8%; in [3] it was 59.4%; in [4] it was 55.1%; in assay [5] it was 30.4%; in assay [6] it was 77.8%. The growth in [7] was 38%; in [8], 49%; in [9] it was 66.5%; in assay [10], 31.8%.

As to `CCCn1cnc2c(c1=N)C(c1ccc(F)cc1)c1sc3c(F)cccc3c1O2` (stereo not given), the growth in [1] was 70.1%; in [2] it was 74.7%; in assay [3], 78.1%; in assay [4] it was 52.4%; in assay [5] it was 18.7%; in [6], 67.5%. For the same compound, the growth was 4.15% (active) in [7], 48.1% in assay [8], 40.9% in assay [9] and 86.4% in assay [10].

With `CN1CCN(Cc2ccc(NC(=O)c3cncc(C#Cc4cnc(N)c5ccc(F)cc45)c3)cc2C(F)(F)F)CC1`, the growth in [1] is 30.1%; in assay [2], 28.2%; in assay [3] it was 23.5%; in assay [4] it was 7.94% (active); in [5], -15.9% (active); in assay [6], -6.92% (active). Further, the growth in assay [7] was -81.1% (active); in [8], 24.4%; in [9], -76.8% (active); in [10] it was -25.7% (active).

`COc1ccc(Nc2ncccc2/C=C/C(=O)c2cc(OC)c(OC)c(OC)c2)cc1`: the growth was -8.11% (active) in assay [1]; -43.2% (active) in assay [2]; 52% in assay [3]; -19.2% (active) in assay [4]; -44.9% (active) in assay [5]; -33.8% (active) in assay [6]. The growth in assay [7] was -76.5% (active); in assay [8] it was -57.1% (active); in assay [9], -64.2% (active); in assay [10], -77% (active).

With `O=C(/C=C/c1ccccc1)c1ccc(Nc2nc(Nc3ccc(F)cc3)nc(Nc3ccc(Cl)cc3)n2)cc1`, the growth in assay [1] was 83.9%; in assay [2], 96.1%; in [3] it was 94.5%; in [4], 102%; in [5], 82.1%; in assay [6], 48.1%. Moreover, the growth in [7] is 87.6%; in [8] it was 112%; in assay [9] it was 86.8%; in [10] it was 70.6%.

On to `Cn1ccc(=O)nc1`, for which the growth is 88.7% in [1]; 104% in assay [2]; 82.9% in assay [3]; 102% in [4]; 38.7% in [5]; 104% in assay [6]. The growth in [7] is 49%; in assay [8], 83.2%; in [9], 109%; in [10], 102%.

Take `Nc1[nH]n2cc(-c3ccc(F)cc3)nc2c1N=Nc1ccc(S(N)(=O)=O)cc1`: the growth in assay [1] is 80.9%; in [2], 88.4%; in assay [3] it was 41.9%; in assay [4], 90.7%; in [5] it was 58.8%; in assay [6], 74.9%. In addition, the growth was 55.3% in assay [7], 84.6% in assay [8], 68.1% in [9] and 95.1% in [10].

For `C=CCN1C(=O)c2cccc3c(N4CCOCC4)ccc(c23)C1=O`, the growth was 8.01% (active) in assay [1]; -2.43% (active) in [2]; -56.6% (active) in assay [3]; 26.4% in assay [4]; 8.52% (active) in [5]; 21.1% in [6]. Besides, the growth in assay [7] is -1.11% (active); in [8], 3.05% (active); in assay [9], 26.2%; in [10], -21.8% (active).
